D1 PAM = potentiators of human D1 dopamine receptor. HEK293 TREx D1 cells, calcium flux, dopamine EC20 potentiation. potentiation, % at 10 µM. 360,000 compounds, 0.036% hits. AID 504651; in the data active means potentiation above about 30%; further: 0% is about no effect
D1 antagonist = antagonists of human D1 dopamine receptor; HEK293 TREx D1 cells, calcium flux, dopamine EC80; active compounds read low; P21728; 360,000 compounds, 3.2% hits; activity change, negative = inhibition, % at 10 µM; in the data active means activity change below about -30%; further: on the % scale 0 is the no-effect control and ±100 the full control effect
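HEK293 T-REx cells expressing inducible, force-coupled D1 receptor; no-wash Ca dye, 30–90 min RT. Cmpd → 180 s read at 1 Hz → EC80 DA → 180 s read.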
D3 antag = D3 dopamine receptor (human) antagonism. P35462. D3R cells, DiscoveRx beta-arrestin luminescence, antagonist mode; active compounds read low. max response, negative = inhibition, %. 360,000 compounds, 2.5% hits. AID 652054; in the data active means max response below about -50%; inconclusive means no clear call, values can overlap the other calls; further: on the % scale 0 is the no-effect control and ±100 the full control effect
Target sequence (P35462 whole entry, looked up): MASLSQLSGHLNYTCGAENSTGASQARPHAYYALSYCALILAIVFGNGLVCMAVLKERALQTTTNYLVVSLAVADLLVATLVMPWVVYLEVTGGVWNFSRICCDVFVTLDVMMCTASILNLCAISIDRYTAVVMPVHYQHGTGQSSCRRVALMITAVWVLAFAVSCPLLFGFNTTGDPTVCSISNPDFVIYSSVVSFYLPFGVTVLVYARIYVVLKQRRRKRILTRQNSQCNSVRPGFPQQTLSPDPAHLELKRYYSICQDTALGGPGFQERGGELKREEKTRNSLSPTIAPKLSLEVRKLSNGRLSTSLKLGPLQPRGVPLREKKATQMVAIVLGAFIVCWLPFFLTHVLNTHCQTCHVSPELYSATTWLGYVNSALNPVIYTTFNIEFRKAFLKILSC
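Cells plated overnight at 1500 cells/well, then exposed to library compounds with dopamine controls for 90 minutes at 37 degrees C. DiscoveRx reagent added for 30–60 minutes at room temperature; luminescence read, quantitative HTS format.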
D1 agonist = human D1 receptor agonism. P21728. activation, % at 2 µM. HEK293 T-REx D1 cells, calcium flux, agonist mode. 360,000 compounds, 1% hits. AID 504660; in the data active means activation above about 30%; further: 0% is about no effect
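Tetracycline-induced HEK293 TREx D1 cells, force-coupled to calcium signalling, were dye-loaded with a no-wash calcium kit. Compound was pin-added after a 10 s baseline. Fluorescence was read kinetically at 1 cycle/s for 180 s, with calcium rises flagged as agonism.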
DRD3 agonist = agonists of human D3 dopamine receptor. P35462. D3R DiscoveRx beta-arrestin cells, luminescence, 90 min. max activation, %. 410,000 compounds, 0.58% hits; in the data active means max activation above about 30%; further: 0% is about no effect
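Cells at 1500/well, incubated overnight, then treated with pinned compounds (dopamine as control) for 90 min at 37 degrees C. DiscoveRx reagent added for 30 - 60 minutes at room temperature; luminescence read.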
* hit, by the source's call; ? = inconclusive; · = not tested or not shown. Rows were chosen to be rich in hits. Some 6% of all compounds tested hit in one or more screens of this group.

SMILES | D1 PAM | D1 antagonist | D3 antag | D1 agonist | DRD3 agonist
Cc1nn(C2CCS(=O)(=O)C2)c(Cl)c1/C=C/C(=O)OCC(=O)c1cc(C)n(-c2ccc(F)cc2)c1C (centres undefined) | -6.3 | -30.9* | -3.1 | 8.6 | 1.7
Cn1c(NCC(O)c2ccccc2)nc2c1c(=O)n(Cc1ccc(Cl)cc1)c(=O)n2C (centres undefined) | -2.4 | -4.6 | 0.5 | -4.2 | 7.0
COc1ccccc1CNCC(=O)Nc1ccc(N2CCOCC2)cc1 | 3.9 | 2.4 | -6.2 | 2.6 | -4.4
O=C(CCCCn1c(=O)c2ccccc2n(Cc2cccc(Cl)c2)c1=O)NCc1ccc2c(c1)OCO2 | 1.1 | 2.9 | · | 5.3 | -5.0
CC(OC(=O)Cc1coc2cc3c(cc12)CCC3)C(=O)NCc1ccc2c(c1)OCO2 (centres undefined) | -1.7 | · | 16.1 | 4.8 | 4.8
O=C(N/N=C/C(Br)=C\c1ccccc1)c1n[nH]c2c1CCC2 | -2.1 | 7.1 | ? | 1.1 | -15.2
CC1CCCCC1NC(=O)C1CCC(CNS(=O)(=O)c2cccc3cccnc23)CC1 (centres undefined) | 17.5 | -36.6* | 0.8 | 1.1 | 7.2
Cc1cc(C(=O)CN2C(=O)NC(C)(c3ccc(F)c(F)c3)C2=O)c(C)n1C1CC1 (centres undefined) | · | · | 8.4 | · | 3.9
Cc1[nH]c2ccccc2c1CCNC(=O)c1ccc2c(c1[N+](=O)[O-])C(=O)c1ccccc1C2=O | -3.7 | 1.0 | -85.2* | 3.6 | -16.5
Cc1ccc(C(=O)Nc2ccccc2C(=O)O)cc1S(=O)(=O)Nc1ccc(Br)cc1 | · | · | 76.7 | · | 33.7*
CCc1ccc(-n2c(=O)c3c(C)c(C)sc3n(CC(=O)NCc3ccc(C)cc3)c2=O)cc1 | 1.9 | -0.3 | · | 0.4 | 4.5
c1ccc(OCCCCn2cnc3ccccc32)cc1 | -4.6 | -20.1 | -16.1 | 8.9 | 7.6
Cc1ccc([N+](=O)[O-])c(OCCCN2CCC(Cc3ccccc3)CC2)c1 | · | · | -95.5* | · | -1.5
COC(=O)C1=CN(Cc2ccc(OC)cc2)C=C(C(=O)OC)C1c1cc(OC)c(OC)c(OC)c1 | 0.0 | 2.1 | -3.4 | 5.5 | -5.8
COc1ccc2[nH]c3c(c2c1)CCN1C(=O)N([C@@H](C)C(=O)NCc2ccc(F)cc2)C(=O)[C@]31C | 10.2 | 0.0 | 0.8 | 0.8 | 0.1
NS(=O)(=O)Nc1cccc2cccnc12 | 4.5 | 3.3 | · | 0.3 | ·
Cc1cc(NS(=O)(=O)c2ccc(NC(=S)NC(=O)c3cccnc3)cc2)no1 | -1.1 | 8.7 | -51.0* | -0.9 | -14.6
O=C(NCCc1ccc(Cl)cc1)c1cccs1 | -0.2 | -32.7* | -5.7 | 0.8 | -15.0
CCc1ccc(CNC(=O)CN2C(=O)c3cccnc3Oc3ccc(Cl)cc32)cc1 | -1.7 | -3.7 | · | -0.9 | 7.4
COc1cccc(C(=O)NC2CC3CCCC(C2)N3Cc2ccc(C)cc2)c1 (centres undefined) | -9.7 | -22.3 | -111.5* | 5.1 | -17.7
O=C(O)CP(=O)(O)O | -2.2 | -37.9* | -8.2 | -0.2 | 16.6
COC(=O)c1c(NC(=O)CCCOc2ccc(C)cc2)sc2c1C(C(=O)OC)CC2 (centres undefined) | 5.3 | 13.5 | · | 6.6 | 4.0
Cc1ccc(-c2nc(N)s[n+]2-c2ccccc2)cc1 | 3.1 | -37.0* | 12.3 | 1.2 | -3.0
O=C(NC(NC(=S)Nc1cc(Cl)ccc1Cl)C(Cl)(Cl)Cl)c1ccco1 (centres undefined) | -7.3 | -40.4* | ? | 26.5 | -32.5
Cc1ccc(N2CCN(S(=O)(=O)c3nnc(NC(=O)c4cccc(F)c4)s3)CC2)cc1 | -3.9 | 8.5 | · | -0.7 | -3.5
SMILES | D1 PAM | D1 antagonist | D3 antag | D1 agonist | DRD3 agonist
C/C(=C\c1ccccc1)CN1CCC(C(=O)N2CCC(C)CC2)CC1 | -11.7 | -8.4 | -26.5 | 1.3 | -11.2
COc1ccc(Br)cc1CN1C(=O)NC2(CCCCCC2)C1=O | · | -32.7* | -26.8 | 30.5* | -0.1
C/C(=N/NC(=O)CN(c1ccccc1)S(=O)(=O)c1ccccc1)c1ccccc1O | 3.0 | -4.1 | -51.7* | 3.5 | -20.6
O=C(CN1C2=NCCCN2c2ccccc21)c1cccc(Br)c1 | -7.5 | 0.7 | ? | 38.0* | -9.3
COc1ccc(/C=C2\SC(=O)N(CCNC(=O)C3CCN(S(=O)(=O)c4cccs4)CC3)C2=O)cc1 | -6.0 | -35.4* | 7.6 | 6.3 | 12.0
CC(C)(C)Nc1nc(NN)nc(NC(C)(C)C)n1 | -0.5 | -9.7 | -80.0* | -0.2 | -15.5
COc1ccccc1NC(=S)Nc1ccccn1 | -6.3 | -11.6 | 4.5 | 0.9 | -3.0
Cc1ccc(S(=O)(=O)N2CCCc3cc(NC(=O)c4ccccc4Cl)ccc32)cc1 | 1.2 | -4.3 | · | 19.4 | -0.3
COc1ccc(-c2oc3ncn4nc(COc5ccccc5C)nc4c3c2-c2ccc(OC)cc2)cc1 | 0.7 | 4.0 | · | 2.5 | 9.0
Cc1nc2ccn(Cc3ccco3)c(=O)c2cc1C(=O)NCc1ccc(Cl)cc1 | -3.3 | 8.8 | · | 0.6 | 1.2
CC(=O)N1[C@H](C)C=C[C@]1(Cc1ccccc1)C(=O)O | -0.7 | -0.5 | 8.1 | -1.7 | 30.6*
Clc1ccc(CSC2=NCCCN2)cc1Cl | -11.7 | -15.1 | -57.5* | 23.0 | -10.3
O=C(NCCN1CCc2ccccc2C1)C1CCN(S(=O)(=O)N2CCCCC2)CC1 | 5.8 | 5.1 | -66.0* | 1.3 | -28.9
Cc1cc(-c2cc(C(=O)NCc3ccccc3)on2)nc(S(C)(=O)=O)n1 | 0.9 | 5.1 | -64.8* | 2.9 | -30.7
CC1(c2ccc(OC(F)F)cc2)NC(=O)N(CC(=O)Nc2ccc3c(c2)OCO3)C1=O (centres undefined) | -8.9 | -60.2* | 12.2 | 65.9* | -9.5
CCCCn1c(NCc2ccccc2O)nc2ccccc21 | -6.8 | -0.7 | -12.1 | 0.6 | 2.2
COc1ccc(CCNC(=O)CCc2c(C)c3ccc(O)c(C)c3oc2=O)cc1 | -1.1 | -17.9 | · | 3.3 | -0.9
CCn1c(SCC(=O)N2CCC(C)CC2)nnc1-c1ccccc1O | -3.9 | -2.3 | · | 0.9 | -0.2
Cc1nc(SCc2ccc(Br)cc2)[nH]c(=O)c1C | -18.1 | -41.4* | 7.7 | 2.9 | -6.6
CN(C)c1ccc(-c2nc(-c3cccs3)c(-c3cccs3)[nH]2)cc1 | -1.4 | 13.8 | · | 3.3 | -21.8
Cc1cc(C)c(S(=O)(=O)Nc2ccc(-c3ccc(N4CCCCC4)nn3)cc2)c(C)c1 | -1.1 | -6.8 | · | 2.4 | -0.2
CCOC(=O)C1(CCOc2ccccc2)CCN(Cc2cccc(-n3cccn3)c2)CC1 | -5.0 | -15.2 | -60.4* | 14.7 | -11.0
COc1ccccc1NC(=O)C(=O)N/N=C(\C)CC(=O)Nc1ccccn1 | -6.4 | -35.0* | 13.0 | 1.2 | 3.9
O=C1NC(=Nc2ccccc2)S/C1=C\c1cccn1-c1ccccc1 | -3.4 | 5.4 | -70.2* | 3.9 | -4.8
CC(/C=N/NC(=O)c1n[nH]c2c1CCC2)=C\c1ccccc1 | -0.6 | -78.9* | 0.0 | 4.3 | -1.1
CCS(=O)(=O)N1Cc2ccccc2CC1C(=O)NCCc1c[nH]c2ccccc12 (centres undefined) | -5.8 | 17.7 | -2.3 | 1.6 | 23.7

Screening results: PubChem, National Center for Advancing Translational Sciences (NCATS)
